Experimental data from PubChem BioAssay.

assay: P. aeruginosa biofilm formation inhibitors, primary screen, strain PAO1, LB-PBS medium, absorbance 600 nm (AID 1176); note: test concentration not given here; conditions: P. aeruginosa PAO1 growth/biofilm, A600, 12 h; higher = more signal; call rule not given here

z-score, inactive:
COCCOC(=O)N1C(=O)[C@@]2(c3cc(C#CCNC(N)=O)ccc31)[C@H](C(=O)N1CCc3cc(OC)c(OC)cc3C1)[C@H]1C(=O)O[C@H](c3ccccc3)[C@H](c3ccccc3)N1[C@@H]2c1ccc(OCCO)cc1 1.92, CCOC(=O)C1=CC[C@@H](c2ccccc2)N(S(=O)(=O)c2ccc(C)cc2)[C@H]1C(=O)OCC -0.0196, O=C(CS)NCCCCCCNC(=O)[C@@H]1C[C@@H]2C(=O)N3CCC[C@H]3C(=O)N2[C@@H]1c1ccc(O)cc1 -0.158, CCOC(=O)C1=CCC(c2ccc([N+](=O)[O-])cc2)N(S(=O)(=O)c2ccc(C)cc2)C1 (stereo not given) -0.116, COCCOC(=O)N1C(=O)[C@@]2(c3cc(C#CCNC(N)=O)ccc31)[C@H](c1ccc(O)cc1)N1[C@H](c3ccccc3)[C@H](c3ccccc3)OC(=O)[C@H]1[C@@H]2C(=O)Nc1nc2ccccc2s1 3.22, O=c1cccc(CCc2ccccc2)o1 -0.156, O=C1N(CCS(=O)(=O)c2ccccc2)Cc2ccccc2[C@H]2OC(c3ccc(OCCCO)cc3)=N[C@@]12CCS(=O)(=O)c1ccccc1 0.0533, CN(C)C(=O)[C@@]1(CCC(=O)OC(C)(C)C)N=C(c2ccc(OCCCO)cc2)O[C@H]1c1ccccc1 0.401, O=C1C2C=CC(C(O)c3ccc(-c4ccccc4)s3)N(n3cnnc3)C2C(=O)N1Cc1ccccc1 (stereo not given) 0.092, CC(C)C(O)C1C=CC2C(=O)N(c3ccccc3)C(=O)C2N1Nc1ccc(C#N)cc1 (stereo not given) 1.11
